From ChEMBL document CHEMBL4513216, “Probing the Open Global Health Chemical Diversity Library for Multistage-Active Starting Points for Next-Generation Antimalarials” (ACS Infect Dis, 2020)
The whole screen tested about 69,000 compounds, of which about 8,600 (12%) showed an effect of 50% or more. The sample as a whole holds a higher share of strong results than the screen did.

system: Plasmodium berghei; assay: Screen against P. berghei liver stage (PbLuc), transformed with Luciferase, at 10uM; type: functional, HepG2; settings: tested at 10 uM

SMILES | INHIBITION
Cc1ccncc1NC(=O)C1CSc2ncc(C)c(=O)n2C1 (centres undefined) | 43.8%
O=C(NCCc1cc(F)ccc1F)NCC(O)C1CC1 (centres undefined) | 14.9%
Cc1nnsc1CN1C[C@H]2CC[C@@H](C1)N(Cc1c(C)noc1C)C2=O | -42.9%
CCc1noc(CS(=O)(=O)CC=C(C)C)n1 | 21.9%
Cc1noc(C(C)Nc2ccc(N3CCOCC3)cc2C)n1 (centres undefined) | 23.1%
COC(=O)c1cc2c(=O)n(C3CCCC3)ccc2nc1C | 46.1%
COc1c(F)cc(-c2cn(CCn3c(C)cc(C)nc3=O)nn2)cc1Cl | -4.68%
NC(=O)c1cccc2nc([C@H]3CCN(Cc4ccccn4)C3)[nH]c12 | 66.6%
CC(C)c1noc(CCNC(=O)NCC2COc3ccccc3O2)n1 (centres undefined) | 7.24%
O=C(NCCc1coc(-c2ccccc2)n1)NC1CC1 | 44.1%
c1cnnc(N[C@@H]2CC[C@@H]3CN(Cc4ccc5cc[nH]c5c4)C[C@@H]32)c1 | -4.68%
Cc1c(CCC(=O)N2CCOC(c3cnccn3)C2)cnn1C (centres undefined) | -10.4%
CCc1ncc(CN2CCOC(Cc3cccc(F)c3)C2)cn1 (centres undefined) | 56.1%
CC(C)C(=O)Nc1ccc(Sc2nncn2C)c(Cl)c1 | 24.8%
N#CCC(=O)NCc1nnc2n1CCN(Cc1cccs1)C2 | 0.164%
Cc1cc(C(=O)NC2CCC3(CCC(=O)N3)CC2)no1 (centres undefined) | -20.8%
CCOc1ccc(Oc2cc(N)ccn2)cc1 | -55.5%
CC(C)(NC(=O)c1ccc(-c2ccc(F)cc2)s1)C(N)=O | 4.12%
CC(C)c1ncc2c(n1)CN(Cc1noc(-c3ccccc3)n1)CC2 | 45.7%
O=C(c1ccncc1)N1CCCC2(CCN(c3cccnc3)C2=O)C1 (centres undefined) | -7.7%
CCc1nnc(CN2CCCC2Cn2cc(C)cn2)o1 (centres undefined) | -29.1%
CCc1nc(C)cn1C(=O)Nc1ccc(C)cc1 | -4.82%
CC(C)(C)C(=O)N1C[C@H](c2ccsc2)[C@H]2CN(C3CCCCC3)CC[C@H]21 | 50.8%
Fc1cc(Cl)cnc1N1CCCC(c2nccn2Cc2ccncc2)C1 (centres undefined) | 31.4%
C=C(C)CSc1nnc(CCNC(=O)OC(C)(C)C)o1 | -0.532%
CCCc1n[nH]c(C2CN(C(=O)c3cc(C4CC4)on3)CCO2)n1 (centres undefined) | 14%
CC(NCc1cccc2c1OCCO2)c1cc2c(cc1Br)OCCO2 (centres undefined) | 4.15%

SMILES | INHIBITION
COc1ccc(OC)c(C2c3c(n[nH]c3C)N=C3COC(=O)C32)c1 (centres undefined) | -15%
CCCn1ncc(CN2CCCC(C(=O)c3ccc(Cl)cc3C)C2)c1C (centres undefined) | 73%
CC(C)(CN1CCCC1)CN1CCC(Cn2cc(CCO)nn2)CC1 | -6.03%
CC(=O)N1CCCC2(CCN(Cc3ccc(Cl)c(F)c3)C2)C1 (centres undefined) | 13.7%
c1ccc(-c2ncn(CCCN3CCOCC3)c2-c2ccncc2)cc1 | 55.4%
CC(C)CC(=O)N1CCN(Cc2cc(-c3ccncc3)nn2C)CC1 | -23.8%
c1cncc(O[C@H]2COCCN(CC3CC3)C2)c1 | 12.4%
CC(=O)N1CCC(C(=O)c2cc(C)cnc2N)CC1 | 39.2%
COc1ccccc1C1(CNc2snc(Cl)c2C#N)CCOCC1 | 53.4%
CC(N)Cc1ccccc1Sc1ccccc1 (centres undefined) | 24.7%
CCc1n[nH]c(C2CN(CCc3ccncc3)CCO2)n1 (centres undefined) | 23.6%
Cn1cc(CN2CCCN(C(=O)c3cc[nH]n3)CC2)cn1 | 23.2%
Cc1nc(CNC(=O)N2CCN(c3ccc(Cl)cn3)CC2)sc1C | 54.3%
Cc1noc(C)c1C(=O)N1C[C@H]2CCC[C@@]2(COc2ccccn2)C1 | 34.7%
CCN1CCCC1(C)c1nc(C)cc(N)n1 (centres undefined) | -2.09%
CCN(C)C(=O)c1cnc(-c2noc3cc(N4CCCCC4)ccc23)s1 | 76.3%
Cc1ccc(CN2C[C@@H]3[C@@H](C(=O)NCC(C)C)CCS(=O)(=O)[C@@H]3C2)cc1 | -36.9%
N#Cc1c(F)cccc1Nc1cnn(CC(O)CN2CCOCC2)c1 (centres undefined) | 44.9%
CNC(=O)C1CN(C(C)C)CCN1c1nc(C)cc(C)n1 (centres undefined) | 3.48%
COc1cccc(CNc2cc(C)nc(-c3ccncc3)n2)c1OC | 85.2%
O=C(NCc1cn2c(n1)SCC2)c1ccc(CN2CCCCC2)cc1 | 29.2%
CCNC(=O)CN(CC)C(=O)Cc1csc(C(C)C)n1 | 81.6%
Cc1c(C)n(Cc2ccncc2)c2nc3c(c(N)c12)CCCCCC3 | 77.6%
O=C(c1ccncn1)N1CCC[C@]2(C[C@@H](OCC3CC3)CO2)C1 | 42.7%
Cc1nn(C)c(C)c1CC(=O)NCc1cccnc1OC1CCCC1 | 29.8%
COc1ccccc1OC1CCN(C(=O)c2cccc(O)c2C)CC1 | 19.3%
Cc1cnn(CCNCC(=O)N2CCN(c3ncccn3)CC2)c1 | 25.1%
